High-throughput results as filed in PubChem.
Sampled rows, rich in hits. Any-hit rate of the full collection: about 6.2%.
RORg inh – blocks mouse ROR gamma transcriptional activity; P51450; Drosophila S2 Gal4-RORgamma UAS-luciferase reporter, 20 h; Potency, µM (highest dose often 53.6 µM), inactives show at the top dose activity change, negative = inhibition, most hits filed as inhibitors; 310,000 tested, 5.4% active; note: nearly all actives have a fitted effect of over 60% in size
Target sequence (P51450 whole entry, looked up, the tested form may be a part): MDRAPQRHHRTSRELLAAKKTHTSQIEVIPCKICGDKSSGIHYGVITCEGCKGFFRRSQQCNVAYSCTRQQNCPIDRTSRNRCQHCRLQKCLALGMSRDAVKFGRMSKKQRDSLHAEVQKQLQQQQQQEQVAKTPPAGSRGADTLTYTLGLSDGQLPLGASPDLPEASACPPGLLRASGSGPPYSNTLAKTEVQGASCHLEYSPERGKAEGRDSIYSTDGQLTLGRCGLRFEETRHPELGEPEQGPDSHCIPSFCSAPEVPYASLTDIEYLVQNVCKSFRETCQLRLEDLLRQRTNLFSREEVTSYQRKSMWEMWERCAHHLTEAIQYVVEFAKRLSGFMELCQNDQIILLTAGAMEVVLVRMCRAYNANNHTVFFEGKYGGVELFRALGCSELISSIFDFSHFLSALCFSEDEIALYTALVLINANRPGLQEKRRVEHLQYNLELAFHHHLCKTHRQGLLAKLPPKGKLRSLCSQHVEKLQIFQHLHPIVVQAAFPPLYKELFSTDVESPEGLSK
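Luminescence from a UAS-regulated Photinus luciferase reporter in stably transfected Drosophila Schneider cells is measured; decreased signal marks ROR gamma inhibition. Fusion expression is induced by 700 uM copper sulfate for 20 hr.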
VP16 counter – counter-screen for ROR gamma inhibitors: Gal4-VP16 reporter | AID 2546 | Potency, µM (doses to about 53.6 µM), without a hit: at the highest dose activity, negative = inhibition, actives largely listed as inhibitors | 310,000 tested, 3.5% active | Drosophila S2 Gal4-VP16 UAS-luciferase, luminescence, 20 h;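 note: Gal4-VP16 expression switched on by copper sulfate through the metallothionein promoter; nearly all actives have a fitted effect of over 50% in size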
Luc counter – Kinase-Glo luciferase inhibition (counter-screen); Q27757; Kinase-Glo luciferase, ATP luminescence, 8 min; Potency, µM (doses to about 38.3 µM), without a hit: at the highest dose activity change, negative = inhibition, hits mostly inhibitors; 200,000 tested, 0.28% active; AID 1379; note: nearly all actives have a fitted effect of over 60% in size
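Substrate mix (final 50 mM imidazole pH 7.2, 50 mM KCl, 7 mM MgCl2, 10 uM ATP, 0.01% Tween 20, 0.05% BSA) plus pin-tool compound, then Kinase-Glo detection mix; 8 min ambient, luminescence read.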
* hit, by the source's call; ? = inconclusive; / = no result given; [ ] = remark or other dose. Calls come from the whole dose curve; as a rule, active = well fitted curve in the direction sought with a large enough effect; inconclusive = small, poorly fitted or top-dose-only effect, or another doubt; inactive = no such curve, though single readings can be large; an effect the other way counts as inactive or inconclusive. % is set by controls: 0 for no effect and ±100 for the full control effect; potency is the fitted concentration of half-maximal effect.

SMILES	RORg inh	VP16 counter	Luc counter
Cc1cc2ncc(-c3ccc(Cl)cc3)cn2n1	4%	-4%	-13%
NC(=S)NN=C1C2CC3CC(C2)CC1C3	2µM*	?	3%
CC1CCC(C(C)C)C(OC(=O)C[n+]2cc(-c3ccc(Cl)cc3)n3c2CCCCC3)C1 (stereo not given)	-105%	10µM*	-1%
COCCN(CCOC)c1nc(C)nc2c1nc(-c1ccccc1)n2CCN(C)C	-16%	15%	-4%
Clc1ccccc1-c1nccc(NCc2cccs2)n1	?	-11%	/
Cc1cccc(NC(=O)CCCn2c(=S)[nH]c3ccccc3c2=O)c1	11µM*	4%[10 µM]	-2%
Cc1cccc(C)c1-n1c(C)cc(/C=N\Nc2ccc([N+](=O)[O-])cn2)c1C	-25%	-3%	-6%
COc1ccc(OC)c(/C=N/NC(=O)CCN2CCN(C(c3ccccc3)c3ccccc3)CC2)c1	10µM*	?	0%
CCCCc1cc(=O)oc2cc(C)cc(OC(C)C(=O)NCc3ccncc3)c12 (stereo not given)	-3%	-7%	/
N#Cc1ccc(CN2CC3(CCN(C(=O)c4cc(C(F)(F)F)cc(C(F)(F)F)c4)CC3)C2)cc1	11%	?	0%
Cc1[nH]n(-c2ccccc2)c(=S)c1C=Nc1ccc([N+](=O)[O-])cc1	3.2µM*	7.1µM*	0%
O=C(NC(=S)Nc1ccc(N2CCCCC2)cc1)c1cccs1	3.2µM*	5µM*	7%
CC(C)C(c1nnnn1Cc1ccc(F)cc1)N1CCN(c2ccc(O)cc2)CC1 (stereo not given)	-15%	-7%	-1%
S=C1NC2=C(CCCC2=C2SCCS2)C(c2ccccc2)N1 (stereo not given)	7.1µM*	?	-1%
CC(C)(C)NC(=S)NCc1ccc2c(c1)OCO2	11µM*	?	-3%
Cc1ccc(C)c(NC(=S)N2CCN(c3cccc(C(F)(F)F)c3)CC2)c1	4.5µM*	11µM*	1%
Cc1cc(C)nc(NS(=O)(=O)c2ccc(NC(=S)NC(=O)CC(C)C)cc2)n1	25%	17%	6%
Cc1cccc(-n2cc[nH]c2=S)c1C	-171%	?	/
CC(=O)c1cccc(NC(=O)Nc2ccc3c(c2)CCC3)c1	7.1µM*	7.9µM*	/
Cc1ccc(NC(=O)c2cc([N+](=O)[O-])ccc2NCc2cccnc2)cc1	30%	-2%	4%
CC(C)CCCC(C)C1CCC2C3CC=C4CC(O)CCC4(C)C3CCC12C (stereo not given)	9%	1%	-2%
Cn1nnc(NC(=O)c2ccccc2F)n1	38%[10 µM]	2%	-3%
Cc1cccc(N2CCN(Cc3cn(C)nc3-c3ccccc3F)CC2)n1	-27%	-6%	-1%
CCCOC(=O)Nc1nc2ccccc2o1	14µM*	?	-10%
COC(=O)c1cc(=O)n(-c2ccc(F)cc2)c(=Nc2ccc(F)cc2)s1	?	16µM*	12%
SMILES	RORg inh	VP16 counter	Luc counter
CCc1ccc(NC(=O)NCc2ccccn2)cc1	-30%	8%	/
Cc1cc(C(=O)CSc2nnc(-c3cccs3)n2Cc2ccccc2)c(C)n1C	43%	3%	-4%
O=C(CNC(=O)Cc1ccccc1)NCC(=O)OCC(=O)c1ccc(Cl)cc1	-29%	-6%	-1%
COc1ccc(CNC(=O)CSc2ncnc3nc[nH]c23)cc1	31%	3%	/
Cn1cccc1/C=N/NC(N)=S	6.3µM*	?	0%
O=C(Nc1ccc(-c2csc(Nc3ccccc3)n2)cc1)c1ccccc1	22%	8%	/
COc1ccc(CNC(=O)/C=C/c2cc([N+](=O)[O-])ccc2OC(F)F)cc1OC	-9%	-3%	-2%
CC(C)c1nnc(NC(=O)c2nc(S(=O)(=O)Cc3ccccc3)ncc2Cl)s1	22µM*	11µM*	/
COCc1cc(=O)[nH]c(Nc2nc3ccc(C)cc3o2)n1	4.5µM*	3.2µM*	-6%
Nc1[nH][nH]c(=O)c1N=Nc1cccc(Cl)c1	-5%	-5%	-4%
CCOc1cc(/C=C/c2nc3cc(C)c(C)cc3s2)ccc1OCC(=O)N1CCOCC1	?	-7%	0%
Cc1ccc(C(=O)NC(=S)NNC(=O)c2cccc([N+](=O)[O-])c2)cc1	4.5µM*	7.1µM*	/
CCCNC(=O)NS(=O)(=O)c1ccc(Cl)cc1	-7%	-8%	4%
COc1cc2c(cc1OC)-c1n[nH]c(=S)n1C(C)(C)C2	7.9µM*	?	10%
Cc1nnc(N(Cc2ccco2)C(=O)c2ccc(C#N)cc2)s1	45%	-3%	-3%
CCOc1ccc(OCc2ccc(C(=O)N3CCCC3)o2)cc1	2.5µM*	-30%	1%
Cc1ccc(NS(=O)(=O)c2ccc(NC(=O)C3CCCO3)cc2)cc1 (stereo not given)	?	18µM*	9%
COc1cc(C(=O)N2CCN(c3ncnc4sc(C)c(C)c34)CC2)cc(OC)c1OC	?	4µM*	/
C[C@H](NC(=O)[C@H]1N2C(=O)c3ccccc3C2SC1(C)C)C(=O)N1CCC[C@H]1CO (stereo not given in full)	?	-1%	/
Cn1c(=O)[nH]c(=O)c2c1nc(Br)n2C/C=N/NC(N)=S	?	1%	/
CCN(CC)c1ccc(N=Cc2ccccc2[N+](=O)[O-])cc1	7%	-22%	-4%
COc1ccc(S(=O)(=O)N(C)C)cc1NCC(=O)Nc1ccc(F)cc1F	30%	-15%	0%
CNc1ccccc1C(=O)OCC(=O)N1CCN(c2ccc(OC)cc2)CC1	1%	14%	/
Fc1ccc(CN2CCN(c3ncnc4scc(-c5ccccc5)c34)CC2)cc1	13%	-5%	/
O=c1[nH]c(CN2CCCCC2)nc2c1C1(CCCCC1)Cc1ccccc1-2	-7%	7%	2%
SMILES	RORg inh	VP16 counter	Luc counter
COCCn1nnnc1C(c1ccc(OC)c(OC)c1)N1CCN(c2nc3ccccc3s2)CC1 (stereo not given)	-26%	1%	-2%
Cc1ccccc1Nc1ncnc2c1cnn2C	2%	-11%	/
CCC(C)(C)C1CCC2(CC1)NC(=O)N(CC(=O)N(C)CC(=O)Nc1ccccc1C(F)(F)F)C2=O (stereo not given)	25%	-10%	/
O=S(=O)(O)c1cc(O)c2c(N=Cc3ccccc3O)cc(S(=O)(=O)O)cc2c1	/	/	2%[7.66 µM]
Cc1ccccc1NC(=S)NC(=O)CCc1ccccc1	19%	-10%	-2%
O=C(Nc1ccccc1)[C@@]12C[C@@H]1/C(=N/O)c1ccccc1O2	?	-15%	2%
COCCN(C(=S)Nc1ccc(OC)cc1)C(C)c1cccs1 (stereo not given)	13µM*	?	2%
O=C1C2C3C=CC(C3)C2C(=O)N1c1ccc(Cc2ccncc2)cc1 (stereo not given)	-25%	22µM*	-2%
CC(C)c1ccc(N=C2NN=C(c3cccs3)CS2)cc1	13µM*	?	-5%
CCOC(=O)CCc1c(C)c2ccc(OCc3ccc([N+](=O)[O-])cc3)cc2oc1=O	15%	2%	9%
CC(C)=CCN1CCN(Cc2nc(-c3ccccc3)cs2)CC1CCO (stereo not given)	9%	-6%	1%
COc1ccc(-c2nnc3n2N=C(c2ccc(OC)c(OC)c2)CS3)cc1	-34%	4%	/
CCOC(=O)CN1NC2(CCCC(C)C2)NC1=S (stereo not given)	?	?	0%
CCOc1cccc(=O)c2c(C)n(Cc3ccco3)c(C)c12	0%	3.5µM*	-5%
CC(=O)Nc1ccc(/C=C/c2ccc3cccc([N+](=O)[O-])c3n2)cc1	20%	3%	/
Cc1cccc(-c2nnc(SCc3nc4ccccc4[nH]3)n2Cc2ccco2)c1	-44%	-4%	/
CC1CCCC(NCC(=O)Nc2ccc(C(N)=O)cc2)C1C (stereo not given)	-6%	-14%	-4%
CC(C)Oc1cccc(C(=O)NC(=S)Nc2cccc(C(F)(F)F)c2)c1	6.3µM*	?	-1%
CC(C)C(=O)NC(=S)Nc1sc2c(c1C(N)=O)CCCC2	27%	10%	-2%
COc1cccc(NC(=O)CCC2CCN(C(=O)c3cccc(NC(C)=O)c3)CC2)c1	24%	4%	/
COc1cnc(-c2ccccn2)nc1Sc1ccc(Cl)cc1	5.6µM*	5.6µM*	5%
